Laboratory results published in PubChem BioAssay (EPA / NIEHS).
Results filed as inconclusive are left out. Activity calls are given as the source filed them. How the source made its calls: active means hit-call score of the fitted dose curve at least 0.9, where 1 is the maximum; inconclusive means response in the unintended direction; inactive means score below 0.9.

Columns and labels:
[1] = biological target: rat Thyrotropin Releasing Hormone Receptor (TRH), Trhr (gene 25570) (UniProt Q01717); assay: NVS_GPCR_rTRH: NovaScreen (NVS) G Protein-Coupled Receptor Assay for rat Thyrotropin Releasing Hormone Receptor (TRH) (AID 2283329);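 further: hit means lower bound tracer signal versus DMSO baseline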
Sequence of rat Thyrotropin Releasing Hormone Receptor (TRH), Trhr (gene 25570) (Q01717 whole entry, looked up): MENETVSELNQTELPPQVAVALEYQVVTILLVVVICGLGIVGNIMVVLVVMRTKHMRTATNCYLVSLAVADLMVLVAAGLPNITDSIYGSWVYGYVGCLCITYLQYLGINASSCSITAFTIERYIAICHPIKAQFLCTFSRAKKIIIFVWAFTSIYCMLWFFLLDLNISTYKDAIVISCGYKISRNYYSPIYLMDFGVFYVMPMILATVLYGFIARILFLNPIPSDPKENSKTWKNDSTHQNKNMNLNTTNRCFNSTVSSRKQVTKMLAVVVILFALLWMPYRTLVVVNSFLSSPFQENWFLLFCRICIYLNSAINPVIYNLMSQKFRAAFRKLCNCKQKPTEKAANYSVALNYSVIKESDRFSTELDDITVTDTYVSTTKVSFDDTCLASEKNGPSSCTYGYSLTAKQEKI
Summary of the method: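 Competitive radioligand binding on rat forebrain membrane preparations, with filtration and scintillation readout after 4 h. Primary testing in duplicate at 25 uM; actives confirmed in concentration-response. DMSO defined baseline.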

[2] = biological target: human Peripheral-type Benzodiazepine Receptor (PBR), TSPO (gene 706) (UniProt P30536); assay: NVS_MP_hPBR: NovaScreen (NVS) Membrane Protein Assay for human Peripheral-type Benzodiazepine Receptor (PBR) (AID 2283331);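 further: hits reduce radioligand binding relative to DMSO baseline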
Sequence of human Peripheral-type Benzodiazepine Receptor (PBR), TSPO (gene 706) (P30536 whole entry, looked up): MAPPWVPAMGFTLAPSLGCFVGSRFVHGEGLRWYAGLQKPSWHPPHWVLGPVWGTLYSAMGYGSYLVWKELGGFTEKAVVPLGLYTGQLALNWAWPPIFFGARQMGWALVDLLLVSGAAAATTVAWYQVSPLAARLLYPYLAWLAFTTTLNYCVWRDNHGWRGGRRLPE
Summary of the method: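 Radioligand displacement on human colonic cell membranes, 1 h incubation; bound radioactivity by filtration and scintillation counting. Primary screen in duplicate at 25 uM single concentration, actives followed up in concentration series; loss of binding versus DMSO.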

[3] = biological target: Voltage-gated inwardly rectifying potassium channel KCNH2 (Homo sapiens) (UniProt Q12809); assay: NVS_IC_hKhERGCh: NovaScreen (NVS) Ion Channel Assay for human Potassium Channel ERG (KhERGCh) (AID 2283333)
Sequence of Voltage-gated inwardly rectifying potassium channel KCNH2 (Homo sapiens) (Q12809 whole entry, looked up): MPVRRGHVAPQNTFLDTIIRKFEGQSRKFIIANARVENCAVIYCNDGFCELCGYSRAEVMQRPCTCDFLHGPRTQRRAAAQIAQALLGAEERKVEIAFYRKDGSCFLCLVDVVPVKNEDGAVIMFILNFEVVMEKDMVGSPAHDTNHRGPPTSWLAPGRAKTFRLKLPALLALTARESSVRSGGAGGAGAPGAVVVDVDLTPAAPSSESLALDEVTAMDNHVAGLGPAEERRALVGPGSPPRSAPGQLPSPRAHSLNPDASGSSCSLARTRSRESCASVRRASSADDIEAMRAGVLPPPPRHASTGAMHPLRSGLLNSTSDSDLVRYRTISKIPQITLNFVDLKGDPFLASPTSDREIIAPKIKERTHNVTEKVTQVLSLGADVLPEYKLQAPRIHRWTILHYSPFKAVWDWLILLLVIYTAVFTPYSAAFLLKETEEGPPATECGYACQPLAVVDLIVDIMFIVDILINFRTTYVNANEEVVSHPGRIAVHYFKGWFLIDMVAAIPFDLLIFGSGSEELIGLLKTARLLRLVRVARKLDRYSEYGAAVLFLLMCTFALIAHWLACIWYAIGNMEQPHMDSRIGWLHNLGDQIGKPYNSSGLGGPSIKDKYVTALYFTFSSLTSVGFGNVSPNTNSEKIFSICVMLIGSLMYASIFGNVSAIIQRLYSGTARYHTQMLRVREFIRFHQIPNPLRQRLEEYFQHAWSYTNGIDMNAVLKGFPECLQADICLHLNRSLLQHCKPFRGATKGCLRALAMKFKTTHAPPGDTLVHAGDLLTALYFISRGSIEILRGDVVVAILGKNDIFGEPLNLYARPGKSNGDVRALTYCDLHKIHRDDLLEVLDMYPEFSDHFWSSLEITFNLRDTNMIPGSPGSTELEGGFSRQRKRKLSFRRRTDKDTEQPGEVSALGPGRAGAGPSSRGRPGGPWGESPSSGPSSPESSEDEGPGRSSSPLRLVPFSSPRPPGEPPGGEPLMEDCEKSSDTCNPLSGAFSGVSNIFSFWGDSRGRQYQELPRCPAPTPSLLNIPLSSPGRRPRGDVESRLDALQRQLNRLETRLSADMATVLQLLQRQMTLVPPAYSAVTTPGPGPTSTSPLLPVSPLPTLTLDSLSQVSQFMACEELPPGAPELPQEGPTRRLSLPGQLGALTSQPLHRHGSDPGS
Summary of the method: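 Cell-free radioligand competition binding on hERG protein extracted from CHO cells, read by filter-based scintillation counting 0.75 h after dosing. Primary screen at 25 uM in duplicate, actives followed in concentration series. Signal loss fitted versus DMSO.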

[4] = biological target: rat Peripheral-type Benzodiazepine Receptor (PBR), Tspo (gene 24230) (UniProt P16257); assay: NVS_MP_rPBR: NovaScreen (NVS) Membrane Protein Assay for rat Peripheral-type Benzodiazepine Receptor (PBR) (AID 2283335)
Sequence of rat Peripheral-type Benzodiazepine Receptor (PBR), Tspo (gene 24230) (P16257 whole entry, looked up): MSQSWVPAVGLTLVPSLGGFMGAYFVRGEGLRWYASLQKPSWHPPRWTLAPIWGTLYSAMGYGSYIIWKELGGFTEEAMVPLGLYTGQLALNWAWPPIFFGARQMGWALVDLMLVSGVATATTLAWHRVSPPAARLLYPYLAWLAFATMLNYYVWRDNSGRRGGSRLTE
Summary of the method: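 Radioligand displacement, rat kidney membrane prep, 1 h exposure, filter-based scintillation read; DMSO baseline, loss-of-signal scored. Primary screen at 25 uM in duplicate, actives followed up in concentration series.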

[5] = NVS_IC_rCaBTZCHL: NovaScreen (NVS) Ion Channel Assay for Calcium Channel, Type L, Benzothiazepine Site (CaBTZCHL) (AID 2283337)
Summary of the method: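 Competitive displacement of a site-specific radioligand from rat cortex membranes, measured as signal loss against DMSO baseline by filter radiodetection after 1.5 h. Single-point 25 uM primary screen.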

[6] = biological target: rat Gamma-Aminobutyric Acid Type A Receptor BDZ, alpha 6 site (GABARa6), Gabra6 (gene 29708) (UniProt P30191); assay: NVS_LGIC_rGABARa6: NovaScreen (NVS) Ligand-Gated Ion Channel Assay for rat Gamma-Aminobutyric Acid Type A Receptor BDZ, alpha 6 site (GABARa6) (AID 2283339)
Sequence of rat Gamma-Aminobutyric Acid Type A Receptor BDZ, alpha 6 site (GABARa6), Gabra6 (gene 29708) (P30191 whole entry, looked up): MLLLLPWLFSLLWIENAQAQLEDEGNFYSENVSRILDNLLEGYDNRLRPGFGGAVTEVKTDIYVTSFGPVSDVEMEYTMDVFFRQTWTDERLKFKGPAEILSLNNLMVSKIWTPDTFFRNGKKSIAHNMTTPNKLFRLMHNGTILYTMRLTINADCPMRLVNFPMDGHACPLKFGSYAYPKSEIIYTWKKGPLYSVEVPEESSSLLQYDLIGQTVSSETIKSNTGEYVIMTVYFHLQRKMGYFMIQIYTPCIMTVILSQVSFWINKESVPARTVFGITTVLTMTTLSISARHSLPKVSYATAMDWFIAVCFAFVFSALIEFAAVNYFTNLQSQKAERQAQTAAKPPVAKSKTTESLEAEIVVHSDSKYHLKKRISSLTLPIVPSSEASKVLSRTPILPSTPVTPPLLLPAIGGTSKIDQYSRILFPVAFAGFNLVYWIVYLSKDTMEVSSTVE
Summary of the method: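 Rat cerebellar membranes; radioligand binding, filtration and scintillation counting, read 1 h after dosing. Single-concentration duplicate screen at 25 uM, then concentration-response up to 50 uM for actives; loss of signal fitted versus DMSO baseline.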

[7] = system: guinea pig Histamine Receptor (H2), gene 100729734; assay: NVS_GPCR_gH2: NovaScreen (NVS) G Protein-Coupled Receptor Assay for guinea pig Histamine Receptor (H2) (AID 2283342)
Summary of the method: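 Radioligand displacement on guinea pig striatal membranes, 1 h after dosing, filter-based scintillation counting; loss of signal versus DMSO. Single-point screen at 25 uM in duplicate, then concentration-response up to 50 uM.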

[8] = system: NCBI gene 100848466; assay: NVS_NR_bPR: NovaScreen (NVS) Nuclear Receptor Binding Assay for bovine Progextron Receptor (PR) (AID 2283343);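 on AC50: actives lower bound radioligand signal below DMSO meaning displacement of the label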
Summary of the method: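 Bovine uterine membrane preparation; radioligand displacement read by scintillation counting 18 h after dosing. Primary screen single concentration, 25 uM, in duplicate; actives followed up in concentration series. Signal loss versus DMSO baseline.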

[9] = biological target: chimpanzee Androgen Receptor (AR), AR (gene 747460) (UniProt O97775); assay: NVS_NR_cAR: NovaScreen (NVS) Nuclear Receptor Binding Assay for chimpanzee Androgen Receptor (AR) (AID 2283346);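 further: radioligand displacement from AR measured by scintillation counting in a cell-free assay; a loss of bound radioligand signal versus DMSO counts as binding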
Sequence of chimpanzee Androgen Receptor (AR), AR (gene 747460) (O97775 whole entry, looked up): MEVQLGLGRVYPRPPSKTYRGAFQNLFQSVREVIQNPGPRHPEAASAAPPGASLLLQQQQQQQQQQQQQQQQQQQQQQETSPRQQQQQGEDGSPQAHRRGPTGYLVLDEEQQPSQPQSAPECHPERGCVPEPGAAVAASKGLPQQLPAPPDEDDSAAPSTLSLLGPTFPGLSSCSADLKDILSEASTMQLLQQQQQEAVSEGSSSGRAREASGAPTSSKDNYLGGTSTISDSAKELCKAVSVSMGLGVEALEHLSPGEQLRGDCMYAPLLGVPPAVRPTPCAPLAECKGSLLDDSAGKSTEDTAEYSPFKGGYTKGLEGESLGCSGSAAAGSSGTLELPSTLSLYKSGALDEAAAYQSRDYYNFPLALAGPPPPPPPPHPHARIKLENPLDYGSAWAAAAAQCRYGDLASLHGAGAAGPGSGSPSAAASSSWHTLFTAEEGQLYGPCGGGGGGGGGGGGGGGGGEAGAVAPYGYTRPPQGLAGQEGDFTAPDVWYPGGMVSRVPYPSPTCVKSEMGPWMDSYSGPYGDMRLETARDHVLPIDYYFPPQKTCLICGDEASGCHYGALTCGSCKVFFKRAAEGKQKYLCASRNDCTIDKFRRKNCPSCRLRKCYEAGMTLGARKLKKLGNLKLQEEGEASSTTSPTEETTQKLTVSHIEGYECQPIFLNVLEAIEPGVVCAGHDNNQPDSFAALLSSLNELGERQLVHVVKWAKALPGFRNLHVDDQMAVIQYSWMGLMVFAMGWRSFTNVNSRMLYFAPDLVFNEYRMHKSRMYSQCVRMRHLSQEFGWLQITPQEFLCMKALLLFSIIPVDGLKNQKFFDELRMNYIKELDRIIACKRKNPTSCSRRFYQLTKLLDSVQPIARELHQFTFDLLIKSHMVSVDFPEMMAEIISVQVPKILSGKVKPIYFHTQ
Summary of the method: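 Radioligand binding to chimpanzee AR expressed in Sf9/Sf21 cells, cell-free, measured 72 h after dosing by lysate-based scintillation counting. Loss of signal vs DMSO; initial duplicate screen at 25 uM, actives retested in concentration series.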

[10] = biological target: human Androgen Receptor (AR), AR (gene 367) (UniProt P10275); assay: NVS_NR_hAR: NovaScreen (NVS) Nuclear Receptor Binding Assay for human Androgen Receptor (AR) (AID 2283332)
Sequence of human Androgen Receptor (AR), AR (gene 367) (P10275 whole entry, looked up): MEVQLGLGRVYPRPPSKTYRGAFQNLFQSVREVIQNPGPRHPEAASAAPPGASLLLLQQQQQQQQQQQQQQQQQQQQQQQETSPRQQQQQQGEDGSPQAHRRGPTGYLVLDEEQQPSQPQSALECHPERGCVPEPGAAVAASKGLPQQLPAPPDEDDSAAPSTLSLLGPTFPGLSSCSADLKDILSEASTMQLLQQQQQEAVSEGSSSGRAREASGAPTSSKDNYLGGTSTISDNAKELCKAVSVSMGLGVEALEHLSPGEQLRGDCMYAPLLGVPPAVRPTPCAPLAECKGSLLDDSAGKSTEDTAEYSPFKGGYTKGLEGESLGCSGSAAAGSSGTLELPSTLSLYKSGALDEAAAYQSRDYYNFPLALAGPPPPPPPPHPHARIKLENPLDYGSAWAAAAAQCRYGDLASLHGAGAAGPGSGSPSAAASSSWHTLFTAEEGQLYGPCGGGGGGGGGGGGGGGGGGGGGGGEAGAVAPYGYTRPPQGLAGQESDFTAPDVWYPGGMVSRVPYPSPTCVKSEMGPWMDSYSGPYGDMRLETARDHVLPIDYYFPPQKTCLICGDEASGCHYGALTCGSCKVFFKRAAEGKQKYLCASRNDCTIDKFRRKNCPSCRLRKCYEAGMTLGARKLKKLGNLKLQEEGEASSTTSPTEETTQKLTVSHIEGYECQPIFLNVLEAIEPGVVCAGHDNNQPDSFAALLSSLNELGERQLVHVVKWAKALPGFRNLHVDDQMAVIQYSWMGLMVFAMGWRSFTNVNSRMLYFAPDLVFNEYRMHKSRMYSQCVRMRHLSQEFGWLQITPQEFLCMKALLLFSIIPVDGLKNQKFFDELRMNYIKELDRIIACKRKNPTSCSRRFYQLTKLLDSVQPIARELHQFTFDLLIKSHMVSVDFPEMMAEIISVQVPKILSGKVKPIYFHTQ
Summary of the method: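 LnCAP cell-free extract; radioligand displacement read by scintillation counting after 20 h. Primary screen single concentration 25 uM in duplicate, actives then run as concentration series; loss-of-signal fitted relative to DMSO baseline.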

[11] = biological target: human Constitutive Androstane Receptor (CAR), NR1I3 (gene 9970) (UniProt Q14994); assay: NVS_NR_hCAR_Antagonist: NovaScreen (NVS) Nuclear Receptor Binding Assay for human Constitutive Androstane Receptor Antagonism (CAR) (AID 2283344)
Sequence of human Constitutive Androstane Receptor (CAR), NR1I3 (gene 9970) (Q14994 whole entry, looked up): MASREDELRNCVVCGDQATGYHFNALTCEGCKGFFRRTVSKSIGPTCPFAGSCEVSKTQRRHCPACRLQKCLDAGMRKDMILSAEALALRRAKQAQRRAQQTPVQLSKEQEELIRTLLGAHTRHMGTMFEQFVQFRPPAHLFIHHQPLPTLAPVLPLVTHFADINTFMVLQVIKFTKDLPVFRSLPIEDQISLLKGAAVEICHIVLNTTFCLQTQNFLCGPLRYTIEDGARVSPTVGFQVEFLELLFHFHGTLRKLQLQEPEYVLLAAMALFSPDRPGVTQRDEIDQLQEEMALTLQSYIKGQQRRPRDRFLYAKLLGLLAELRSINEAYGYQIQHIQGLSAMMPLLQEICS
Summary of the method: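 Cell-free TR-FRET binding read 1 h after dosing, antagonist mode; loss of signal versus DMSO baseline. Primary screen in duplicate at a single 25 uM; actives retested in concentration series.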

[12] = biological target: Bile acid receptor (Homo sapiens) (UniProt Q96RI1); assay: NVS_NR_hFXR_Agonist: NovaScreen (NVS) Nuclear Receptor Binding Assay for human Farnesoid X Receptor Agonism (FXR) (AID 2283347)
Summary of the method: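 Cell-free TR-FRET binding assay with extracted human FXR protein, agonist format, read 1 h after dosing. Primary screen at 25 uM single concentration in duplicate, actives retested in concentration series; gain of signal versus DMSO.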

[13] = biological target: rat Glutamate, MK-801 Agonist Site (GluNMDA_MK801), Grin1 (gene 24408) (UniProt P35439); assay: NVS_LGIC_rGluNMDA_MK801_Agonist: NovaScreen (NVS) Ligand-Gated Ion Channel Assay for rat Glutamate, MK-801 Agonist Site (GluNMDA_MK801) (AID 2283340)
Summary of the method: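 Radioligand binding at MK-801 site in rat forebrain membranes, 1.5 h incubation, filter-based scintillation counting. Initially 25 uM in duplicate; actives then run in concentration-response up to 50 uM, fitted for gain of signal versus DMSO.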

## FC(F)C(F)(F)OCC(Cn1cncn1)c1ccc(Cl)cc1Cl (stereo not drawn)
[1]
  outcome: inactive
[2]
  AC50: 19.4 µM (active)
[3]
  AC50: 19.9 µM (active)
[4]
  AC50: 5.37 µM (active)
[5]
  AC50: 7.26 µM (active)
[6]
  outcome: inactive
[7]
  AC50: 10.1 µM (active)
[8]
  AC50: 25 µM (active)
[9]
  AC50: 5.47 µM (active)

## CCCSP(=O)(OCC)SCCC
[2]
  AC50: 17.7 µM (active)
[10]
  outcome: inactive
[4]
  AC50: 11.5 µM (active)
[8]
  outcome: inactive
[11]
  outcome: inactive

## CC(C)=CC1C(C(=O)OCN2C(=O)C3=C(CCCC3)C2=O)C1(C)C (stereo not drawn)
[2]
  AC50: 13.5 µM (active)
[4]
  outcome: inactive

## Nc1c(Cl)cc([N+](=O)[O-])cc1Cl
[1]
  outcome: inactive
[2]
  outcome: inactive
[9]
  AC50: 15.4 µM (active)
[12]
  outcome: inactive

## C=C(C)[C@H]1Cc2c(ccc3c2O[C@@H]2COc4cc(OC)c(OC)cc4[C@@H]2C3=O)O1
[2]
  outcome: inactive
[10]
  outcome: inactive
[4]
  AC50: 4.23 µM (active)
[8]
  outcome: inactive
[11]
  outcome: inactive

## CCOP(=O)(NC(C)C)Oc1ccc(SC)c(C)c1 (stereo not drawn)
[11]
  AC50: 16.8 µM (active)
[9]
  AC50: 25 µM (active)

## CCCSP(=O)(OCC)Oc1ccc(Br)cc1Cl (stereo not drawn)
[2]
  AC50: 3.16 µM (active)
[4]
  AC50: 0.28 µM (active)
[8]
  AC50: 20.1 µM (active)
[11]
  AC50: 16 µM (active)

## CC(C)[C@H](C(=O)O[C@H](C#N)c1cccc(Oc2ccccc2)c1)c1ccc(Cl)cc1
[2]
  outcome: inactive
[8]
  outcome: inactive

## CC(COc1ccc(Oc2ccccc2)cc1)Oc1ccccn1 (stereo not drawn)
[2]
  outcome: inactive
[4]
  outcome: inactive
[11]
  outcome: inactive

## CC(C)N(C(=O)SCC(Cl)=C(Cl)Cl)C(C)C
[4]
  AC50: 45.6 µM (active)
[8]
  AC50: 36.8 µM (active)
[11]
  outcome: inactive

## CCc1cccc(C)c1N(C(=O)CCl)C(C)COC (stereo not drawn)
[2]
  AC50: 9.23 µM (active)
[4]
  AC50: 8.9 µM (active)
[13]
  outcome: inactive
[8]
  outcome: inactive
[11]
  AC50: 12.9 µM (active)

## CCOP(=O)(OCC)Oc1cc(C)nc(C(C)C)n1
[2]
  outcome: inactive
[8]
  outcome: inactive

## CC1=NNC(=O)N(/N=C/c2cccnc2)C1
[2]
  outcome: inactive
[5]
  outcome: inactive
